# Test results reported in ChEMBL document CHEMBL3433997, “St. Jude Leishmania screening dataset” (2016).
# How the values were obtained:
# Type in all cases: functional
# [1] = target: Solute carrier family 2, facilitated glucose transporter member 1 (Homo sapiens) (UniProt P11166); assay: ST_JUDE_LEISH: Cytotoxicity at 2uM final concentration against transgenic Leishmania Mexicana promastigotes LmGLUT1 that are glucose transport deficient and complemented with the human glucose transporter GLUT1. Activity is measured by DNA content using SYBR green in vitro
# Solute carrier family 2, facilitated glucose transporter member 1 (Homo sapiens), sequence (P11166 whole entry): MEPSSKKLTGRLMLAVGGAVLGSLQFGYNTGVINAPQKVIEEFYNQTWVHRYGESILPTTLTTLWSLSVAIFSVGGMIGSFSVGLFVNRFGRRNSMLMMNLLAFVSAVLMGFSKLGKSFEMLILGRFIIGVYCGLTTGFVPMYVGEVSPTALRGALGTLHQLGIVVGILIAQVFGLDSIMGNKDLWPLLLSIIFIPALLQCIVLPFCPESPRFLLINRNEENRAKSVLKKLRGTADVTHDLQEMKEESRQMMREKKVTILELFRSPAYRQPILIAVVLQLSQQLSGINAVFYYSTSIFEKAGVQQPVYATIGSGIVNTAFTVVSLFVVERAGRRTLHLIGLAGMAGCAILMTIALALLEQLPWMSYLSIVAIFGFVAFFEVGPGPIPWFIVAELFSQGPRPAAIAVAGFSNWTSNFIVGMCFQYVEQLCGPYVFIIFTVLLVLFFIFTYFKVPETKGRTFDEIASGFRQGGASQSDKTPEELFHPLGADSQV
# [2] = target: Hexose transporter 1 (Plasmodium falciparum) (UniProt O97467); assay: ST_JUDE_LEISH: Cytotoxicity at 2uM final concentration against transgenic Leishmania Mexicana promastigotes LmPfHT that are glucose transport deficient and complemented with the Plasmodium falciparum hexose transporter. Activity is measured by DNA content using SYBR green in vitro
# [3] = target: Glucose transporter (Leishmania mexicana) (UniProt O61059); assay: ST_JUDE_LEISH: Cytotoxicity at 2uM final concentration against transgenic Leishmania Mexicana promastigotes LmGT2 that are glucose transport deficient and complemented with the L. Mexicana glucose transporter 2. Activity is measured by DNA content using SYBR green in vitro
Structure (SMILES),inhibition [1] [%],inhibition [2] [%],inhibition [3] [%]
COc1cccc(C(=O)NCc2cccs2)c1Oc1ccccc1,13.2,12.2,11
Cc1cccc2nc(-c3ccc(-c4ccc(CN5CCN(CC6CCCN(C)C6)CC5)cc4)cc3)[nH]c12 (stereo unspecified),8.82,10.8,6.25
O=C(NC1CCC(N2CCC(O)(c3ccc(F)cc3)CC2)CC1)c1cc2ccccc2[nH]1 (stereo unspecified),1.2,2.62,-0.31
N#Cc1ccc(CN2CCC(Oc3ccc(NC(=O)c4ccco4)cc3Cl)C2)cc1 (stereo unspecified),3.53,0.89,-0.68
CCN(Cc1ccccc1)C1CCN(Cc2cc(Br)ccc2O)CC1,2.39,2.05,2.71
Cc1cc(C)c(NC(=O)NC2CCN(CCCCCNC(=O)/C=C/c3ccc(Cl)c(Cl)c3)C2)c(C)c1 (stereo unspecified),2.03,2.36,2.29
COc1ccc2[nH]c(C)cc(=NN=Cc3ccc(Cl)cc3)c2c1,6.05,6.41,-0.5
COc1ccc2c(C)cc(NCCCN(C)C)nc2c1,0.02,-0.64,-1.1
COc1ccc2nccc([C@@H](O)CN3CCC(NC(=O)/C=C/c4ccnc5ccccc45)CC3)c2c1,-1.7,-1.62,-2.64
O=C(Nc1ccc(C(=O)N2CCN(CCN3CCN(c4cccc(C(F)(F)F)c4)CC3)CC2)cc1)c1ccc(OC(F)(F)F)cc1,-1.35,0.14,-2.39
CC(C)(C)c1ccc(CNC(=O)/C=C/c2ccc(CNC3CCNCC3)cc2)cc1,-1.23,-1.07,-1.84
Cn1nccc1C(=O)NCCNCc1cccc(-c2csc(-c3nc4ccccc4[nH]3)c2)c1,9.15,8.22,7.22
